# ELG1 genotoxic = genotoxicity induction in ELG1-luciferase HEK293T cells. Potency, µM (highest dose often 46 µM), hits mostly activators. 1.3% of 330,000 active. HEK293T ELG1-luciferase reporter, luminescence, 16 h. AID 504466; also: nearly all actives have a fitted effect of over 60% in size
#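 Screening used a luciferase reporter fused to human ELG1 in HEK293T cells. Luminescence was read on a CCD plate imager after 16 hr exposure and 30 min ONE-Glo incubation.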
# FLuc modulator = inhibits or activates purified firefly luciferase, miR-21 counter-screen; 6.9% of 360,000 active; P08659; purified FLuc, Km substrates, luminescence inhibition; Potency, µM (highest dose often 57.5 µM), most hits filed as inhibitors; AID 588342; also: nearly all actives have a fitted effect of over 55% in size
# Target sequence (P08659 whole entry, looked up): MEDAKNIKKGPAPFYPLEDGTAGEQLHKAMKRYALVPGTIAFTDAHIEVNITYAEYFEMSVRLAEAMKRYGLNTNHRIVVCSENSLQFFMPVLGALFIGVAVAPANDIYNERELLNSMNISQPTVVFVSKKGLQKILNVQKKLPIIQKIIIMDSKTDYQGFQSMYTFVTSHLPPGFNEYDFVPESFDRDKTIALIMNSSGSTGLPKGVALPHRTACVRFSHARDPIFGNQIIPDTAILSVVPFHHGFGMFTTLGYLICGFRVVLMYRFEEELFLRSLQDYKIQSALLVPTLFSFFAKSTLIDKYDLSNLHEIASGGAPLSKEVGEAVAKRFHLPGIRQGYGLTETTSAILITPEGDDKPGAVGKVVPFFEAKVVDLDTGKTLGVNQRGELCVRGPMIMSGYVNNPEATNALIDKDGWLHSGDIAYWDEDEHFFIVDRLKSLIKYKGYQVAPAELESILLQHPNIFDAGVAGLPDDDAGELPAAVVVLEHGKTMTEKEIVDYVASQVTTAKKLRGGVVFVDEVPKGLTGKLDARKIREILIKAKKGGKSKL
#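 Purified P. pyralis luciferase (10nM final) with 10uM D-luciferin and 10uM ATP (Km levels) in 50mM Tris acetate pH 7.5, 10mM Mg acetate, 0.01% Tween-20, 0.05% BSA; qHTS 6-point titration, ~60 µM downward; luminescence read.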
# NPC1 promoter act = activators of NPC1 promoter | Huh7 NPC1 promoter luciferase reporter, 24 h | Potency, µM (series often up to 9.22 µM), actives largely listed as activators | 2.4% of 320,000 active | AID 485313; also: nearly all actives have a fitted effect of over 60% in size
#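 In 1536-well qHTS, Huh7 cells harboring an NPC1 promoter–luciferase construct received compound for 24 h; activation was quantified by luminescence following luciferase reagent addition.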
# SMN2 splice up = SMN2 splice variant enhancement; HEK293 SMN2-luciferase splicing reporter, luminescence, 30-36 h; Potency, µM (doses to about 46.1 µM), hits mostly activators; 2.8% of 210,000 active; AID 1458; also: nearly all actives have a fitted effect of over 55% in size
#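 qHTS luciferase splicing reporter: luminescence rises when SMN2 exon 7 is included in transfected HEK293 cells. Compound exposure lasted 30-36 h at 37C, with 4.5 mM final sodium butyrate as control, followed by a ONE-Glo read.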
# Rab9 prom act = activates the Rab9 promoter; Huh7 Rab9 promoter-luciferase reporter, luminescence, 24 h; Potency, µM (doses to about 9.22 µM), usual class: activators; 2.8% of 320,000 active; also: nearly all actives have a fitted effect of over 60% in size
#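 Huh7 cells stably carrying a Rab9 promoter-luciferase reporter, 1500 cells per well in OP-MEM I with 10% FBS, treated with compound 24 hours at 37C. Luciferase activity read by luminescence after 10 minutes with Amplite reagent.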
# KinaseGlo FLuc = counter-screen: inhibitors of Kinase-Glo firefly luciferase; Q27757; Kinase-Glo luciferase, ATP luminescence, 8 min; Potency, µM (series often up to 38.3 µM), actives largely listed as inhibitors; 0.28% of 200,000 active; AID 1379; also: nearly all actives have a fitted effect of over 60% in size
#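 Kinase-Glo luciferase light output from ATP and luciferin was measured with 10 uM ATP, within the enzyme's linear range. Buffer: 50 mM imidazole pH 7.2, 50 mM KCl, 7 mM MgCl2, 0.01% Tween 20, 0.05% BSA; luminescence read after 8 min at ambient temperature.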
# A number is an active result; i = inactive; ? = inconclusive; nt = no result given; [ ] = another dose, or the depositor's remark. A selection: hits, their analogues and other compounds. The true share with any hit is near 7.3%. Calls follow the shape of the dose curve; as a rule, active = well fitted curve in the direction sought with a large enough effect; inconclusive = small, poorly fitted or top-dose-only effect, or another doubt; inactive = no such curve, though single readings can be large; an effect the other way counts as inactive or inconclusive.
SMILES,ELG1 genotoxic,FLuc modulator,NPC1 promoter act,SMN2 splice up,Rab9 prom act,KinaseGlo FLuc
Cc1ccc(-n2nnnc2CNC(=O)C(C)(C)C)cc1C,nt,i,nt,nt,nt,nt
COc1ccccc1CNc1cc(C)nc2nc(-c3ccc(C)cc3)nn12,nt,6µM,nt,nt,nt,nt
Cc1ccc2nc(NC(=O)c3ccco3)sc2c1,0.21µM,0.27µM,?,1.1µM,0.79µM,?
Cc1ccc(-c2cc(-c3cccc(F)c3)n[nH]2)c(O)c1,?,?,?,14µM,4µM,i
Cc1ccc(NC(=O)C(=O)NCC(c2cccnc2)N2CCN(c3ccccc3F)CC2)cc1Cl (configuration not stated),nt,i,nt,nt,nt,nt
CC(C)c1cc(C(F)(F)F)n2nc(C(=O)Nc3ccc4c(c3)OCO4)cc2n1,?,12µM,i,i,?,i
Cc1nn(C(C)C(=O)NCC2CCCO2)c(=O)c2c1sc1ccccc12 (configuration not stated),i,i,i,nt,i,nt
CC(C)(C)c1ccc(C(=O)Nc2ccc(OCc3cc(=O)n4ccsc4n3)cc2)cc1,nt,i,nt,i,nt,nt
Cn1c(NC(=O)c2ccc(C(C)(C)C)cc2)cc(=O)n(C)c1=O,9.2µM,i,i,i,i,i
CCCCC(NC(=O)Cc1c(C)c2cc3c4c(oc3cc2oc1=O)CCCC4)C(=O)O (configuration not stated),i,19µM,i,nt,i,nt
Cc1cc(NC(=O)c2cccc(Oc3ccccc3)c2)n[nH]1,?,6.7µM,2.8µM,?,0.89µM,i
CC(=O)Oc1cccc(N2C(=O)C3C(C2=O)C2C=CC3C23CC3)c1 (configuration not stated),i,i,i,i,i,i
CSC1=NSC2=NC(=O)/C(=C\c3cccs3)C(=N)N12,?,9.5µM,3.5µM,0.5µM,1.4µM,i
O=C(Nc1ccccc1)OCCNC(=O)c1cccc(Cl)c1,i,21µM,i,i,i,i
COc1ccc(/C=N/NC(=O)c2ccccc2O)cc1CSc1ccccn1,i,19µM,i,i,i,i
O=C(NC1CCCCC1)c1cc(-c2ccccc2O)on1,20.6µM,?,?,nt,?,nt
COc1ccccc1Nc1ncnc2c1cnn2-c1cccc(C)c1,i,13µM,i,i,i,i
COc1cc(C2C(=O)N(C3CCCCC3)CC(=O)N2CCc2ccccc2)ccc1OC(C)C (configuration not stated),nt,i,nt,nt,nt,nt
Cc1ccc2[nH]c(=O)c3cc(C(=O)N(C)c4ccc(Br)cc4)sc3c2c1,nt,i,nt,i,nt,nt
O=C(Cn1cnc2onc(-c3ccc(F)cc3)c2c1=O)N1CCN(c2ccccc2F)CC1,nt,i,nt,nt,nt,nt
O=c1oc2ccccc2c(Nc2cc3ccccc3cc2O)c1[N+](=O)[O-],i,12µM,?,nt,?,i
N#C/C(=C\c1ccc[nH]1)C(=O)Nc1ccccc1Cl,?,i,0.71µM,nt,?,nt
COc1ccc(C2C(C(N)=O)=C(C)Nc3nc(-c4cccc(Cl)c4)nn32)cc1OC (configuration not stated),?,i,i,18µM,i,i
COc1ccc(/C=N/NC(=O)CSc2nnc(C)n2-c2ccccc2)c(OC)c1OC,i,i,i,i,i,i
COc1ccc(/C=C/C(=O)NC(=S)N2CCN(c3ccccc3OC)CC2)cc1,i,?,4µM,nt,?,nt
SMILES,ELG1 genotoxic,FLuc modulator,NPC1 promoter act,SMN2 splice up,Rab9 prom act,KinaseGlo FLuc
COc1cc(C2NC(=S)NC(C)=C2C(=O)Nc2ccc(C)cc2)ccc1O (configuration not stated),i,?,?,nt,2.2µM,i
COc1ccc(OCc2cc(C(=O)NCC(C)(C)N3CCOCC3)no2)c(Cl)c1,i,?,i,nt,i,nt
O=C(CSc1ncnc2ccccc12)N1CCCC1,?,?,i,i,i,i
Nc1ccc2nc(-c3cccs3)[nH]c2c1,?,11µM,?,22µM,2.5µM,i
CN(C)S(=O)(=O)c1ccc(Cl)c(NC(=O)COC(=O)/C=C/c2cnc3ccccc3n2)c1,i,11µM,i,nt,i,nt
Cn1nnnc1SCC(=O)Nc1ccc(Br)cc1Br,i,nt,nt,nt,nt,nt
N/C(=N\OC(=O)c1ccccc1[N+](=O)[O-])c1cccnc1,?,?,i,i,i,i
Cc1ccc(C)c(NC(=O)CSc2nncn3c2cc2sccc23)c1,nt,i,nt,nt,nt,nt
Cc1cccc(CC(C)NC(=O)c2cc(COc3ccc(F)cc3F)on2)n1 (configuration not stated),i[9.26 µM],?,i,nt,i,nt
O=C(CSc1nccn1-c1ccc(F)cc1)Nc1ccc(OC(F)(F)F)cc1,nt,i,nt,nt,nt,nt
Cc1cc(-c2nnc(-c3cccc(Cl)c3)o2)no1,?,5.36µM,3.55µM,nt,2.51µM,nt
Cc1ccc(NC(=O)c2ccn(C)n2)c(Br)c1,5.2µM,6µM,?,2µM,3.2µM,?
CCOc1ccc(CNc2nc3ccccc3n2C)cc1,?,12µM,3.2µM,nt,2µM,nt
CCc1ccc(NC(=O)c2cc(=O)c3ccc(C)c(C)c3o2)cc1,nt,i,nt,i,nt,nt
CCCCCSc1nc2sc3c(c2c(=O)n1-c1ccccc1)CCN(C(C)=O)C3,nt,i,nt,i,nt,nt
Cc1ccc(C(=O)CNc2ccccc2C)cc1,?,6µM,i,i,i,i
NC(=O)c1ccccc1NC(=O)CSc1nc2ccccc2c(=O)[nH]1,i,i,i,nt,i,nt
CCOc1ccc(NC(=O)CCNS(=O)(=O)c2ccc3c(c2)CCCC(=O)N3)cc1,nt,i,nt,nt,nt,nt
O=C1CCCCC1Sc1nnc(-c2ccc3c(c2)OCO3)o1 (configuration not stated),i,0.6µM,0.2µM,?,0.1µM,i
O=C(Nc1cccc(NC(=O)c2cccs2)c1)c1ccc(Br)o1,i,24µM,i,nt,i,nt
Cc1c(/C=C/C(=O)c2ccc(O)cc2)cnn1C,21µM,11µM,?,?,?,i
CCc1ccc(N2CC(C)Cn3c2nc2c3c(=O)n(CC(=O)O)c(=O)n2C)cc1 (configuration not stated),nt,i,nt,i,nt,nt
O=C(OCC(=O)N1CCc2ccccc21)c1ccccc1F,i,4.8µM,i,nt,i,nt
O=c1c2ccccc2cnn1CCOc1cccc(Br)c1,?,9.5µM,3.5µM,nt,?,nt
COc1ccc2nc(N3CCN(C(=O)c4ccco4)CC3)sc2c1,nt,27µM,nt,nt,nt,nt
SMILES,ELG1 genotoxic,FLuc modulator,NPC1 promoter act,SMN2 splice up,Rab9 prom act,KinaseGlo FLuc
C=CCCCCCCC=C,nt,nt,nt,i,nt,nt
CCC(NC(=O)c1ccccc1NC(=O)c1ccc(OC)cc1)C(=O)N1CCCC1 (configuration not stated),i,17µM,i,?,i,i
O=C(Nc1ccccc1Cl)N1CCC2(CC1)Oc1ccccc1C(=O)N2Cc1ccc(F)cc1,nt,i,nt,nt,nt,nt
COc1ccc(NC(=O)CCc2c(C)nn(-c3ccc(N4CCCCC4)nn3)c2C)cc1Cl,nt,2.1µM,nt,nt,nt,nt
O=C(CCC(=O)Nc1ccccc1)N/N=C/c1ccco1,i,i,i,i,i,i
Cc1cccc(OCCn2c(SCC(N)=O)nc3ccccc32)c1,nt,i,nt,i,nt,nt
